Measured values from PubChem BioAssay AID504850 (National Center for Advancing Translational Sciences (NCATS), 2011).
The campaign covered roughly 2,300 compounds. About 1,200 (52%) were called active. Roughly 34% stayed inconclusive and do not appear here. The call rests on the fitted dose curve; in most records, active means well fitted inhibition curve with a large enough effect; inconclusive means small, poorly fitted or top-dose-only effect, or effect the other way; inactive means no such curve, though single readings can be large or run the other way. The set was probably picked from earlier hits. Some of the results follow.

assay: Confirmation screen for delayed death inhibitors of the malarial parasite plastid, 48 hour incubation; further: nearly all actives have a fitted effect of over 65% in size; conditions: P. falciparum-infected erythrocytes, luciferase growth; series mostly up to 28.7 µM; activity change, negative = inhibition: at the top concentration
How it was run: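 Single-generation (48 h, 37 C) exposure of integrated firefly luciferase-reporter P. falciparum in red cells, 0.1% parasitemia at 2% hematocrit, Albumax-supplemented RPMI. Falling luciferase signal marks parasite growth inhibition.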
On the % scale 0 is the no-effect control and ±100 the full control effect; potency means the concentration at half of the fitted maximal effect.

Structure (SMILES) | activity change, negative = inhibition | Potency
COc1ccc(-c2cc(-c3ccccc3)nc(SCC(=O)Nc3nccs3)c2C#N)cc1 |  | 2.24 µM (active)
CN(C)S(=O)(=O)c1cccc(NC(=O)CSc2cccc3cccnc23)c1 |  | 11.2 µM (active)
CCOc1cc(/C=C/C(=O)Nc2ccc(C(=O)NCCN(CC)CC)cc2)ccc1OCC(C)C |  | 1.78 µM (active)
CCOc1ccc(NC(=O)C[n+]2ccc(N(C)C)cc2)cc1 |  | 2.51 µM (active)
CC(=O)Nc1cccc(C(=O)/C=C/c2ccc(Br)cc2)c1 |  | 14.1 µM (active)
COc1ccc(C2c3c(ncn(CCCN4CCOCC4)c3=N)Oc3ccc4ccccc4c32)cc1OC (stereo not drawn) |  | 5.01 µM (active)
N#Cc1c(SCC(=O)Nc2ccc(C(F)(F)F)cc2)sc2c(O)cc(=O)[nH]c12 |  | 0.316 µM (active)
CCOC(=O)NC(=O)COC(=O)c1ccc(O)cc1 | -10.4% (inactive) | 
CC(C)(C)OC(=O)[C@H](Cc1ccccc1)NC(=O)c1nc[nH]c1C(=O)N1CCN(C(=O)OC(C)(C)C)CC1 |  | 12.6 µM (active)
CCOC(=O)CCC(=O)Nc1ncnc2c1C(c1ccccc1)c1c(ccc3ccccc13)O2 (stereo not drawn) |  | 8.91 µM (active)
O=S(=O)(c1cccs1)N1CCN(c2ccnc3cc(Cl)ccc23)CC1 |  | 5.01 µM (active)
O=C(NC1CCC1)C1CCC(=O)N(Cc2ccccc2F)C1 (stereo not drawn) | -11.4% (inactive) | 
O=C(CCl)Nc1c2c(nn1-c1ccccc1)CSC2 |  | 2.51 µM (active)
O=C(Nn1c(COc2ccccc2)nc2ccccc2c1=O)C(Cl)(Cl)Cl | -23.8% (inactive) | 
CCCc1nnc(NC(=O)CCC(=O)N2CCN(Cc3ccc(Cl)cc3)CC2)s1 |  | 12.6 µM (active)
O=C(O)c1ccccc1NS(=O)(=O)c1cccc(-n2sc3ccccc3c2=O)c1 |  | 15.8 µM (active)
Cc1ccc(C2C3=C(CC(C)(C)CC3=O)N=C3c4ccccc4C(=O)C32)cc1 (stereo not drawn) |  | 8.91 µM (active)
COc1ccc(/C=C2\CC/C(=C\c3ccc(OC)c(OC)c3)C2=O)cc1OC |  | 15.8 µM (active)
O=S(=O)(NCC(O)c1ccccc1)c1cc(Cl)sc1Cl (stereo not drawn) | 4.3% (inactive) | 
C=CCNC(=O)c1oc2ccc(S(=O)(=O)N3CCCCC3)cc2c1C |  | 14.1 µM (active)
Cc1c(Cc2ccccc2)c(=O)oc2cc(OC(C)C(=O)NCC3CCC(C(=O)O)CC3)c(Cl)cc12 (stereo not drawn) |  | 12.6 µM (active)

Structure (SMILES) | activity change, negative = inhibition | Potency
COc1ccc(C)cc1NC(=O)CSCc1ccccc1C |  | 12.6 µM (active)
Cc1nn2c(Nc3ccccc3)c3c(nc2c1-c1ccccc1)CCC3 |  | 15.8 µM (active)
CCN1C(=O)c2ccccc2Sc2ccc(C(=O)NCCCN3CCCCC3)cc21 |  | 12.6 µM (active)
COc1ccc(C(=O)NC2CCCc3c2cnn3-c2cccc(C)c2C)o1 (stereo not drawn) |  | 12.6 µM (active)
O=C(CCl)Nc1ccc(Sc2ccc(NC(=O)CCl)cc2)cc1 |  | 2.51 µM (active)
COc1cc(C(=O)Nc2ccc(S(=O)(=O)Nc3cc(C)on3)cc2)cc(OC)c1OC | 3.18% (inactive) | 
O=C(Nc1ccc(S(=O)(=O)N2CCOCC2)cc1)c1ccc([N+](=O)[O-])o1 |  | 3.16 µM (active)
Cc1ccc(-c2nnn(CC(=O)Nc3ccc4nn(-c5ccccc5)nc4c3)n2)o1 | -6.32% (inactive) | 
CC(C)(C)c1cc(NC(=O)CCl)n(-c2ccccc2)n1 |  | 12.6 µM (active)
COc1ccc(-n2c(=O)/c(=C\c3cccs3)s/c2=C(/C#N)C(=O)N2CCN(C)CC2)cc1 | -15.1% (inactive) | 
Brc1ccccc1-c1nnc(COc2ncnc3c2cnn3-c2ccccc2)o1 | -15.7% (inactive) | 
CCOc1ccccc1Nc1nnc(SC(C)C(=O)Nc2nc(-c3ccccc3)cs2)s1 (stereo not drawn) |  | 14.1 µM (active)
Cc1nn(-c2ccccc2)c(C)c1/C=N/n1c(-c2ccccc2Br)n[nH]c1=S |  | 14.1 µM (active)
O=C(/C=C/c1cccnc1)/C=C/c1cccnc1 |  | 4.47 µM (active)
CCC[C@H]1C[C@H](C(=O)N[C@@H]([C@H]2O[C@@H](SC)[C@@H](O)[C@@H](O)[C@@H]2O)[C@H](C)Cl)N(C)C1 |  | 0.631 µM (active)
CCO[C@H]1OC(C(=O)N2CCN(Cc3ccc4c(c3)OCO4)CC2)=C[C@@H](c2ccc(C(F)(F)F)cc2)[C@@H]1CCCO |  | 3.55 µM (active)
O=C(CN1C2=NCCCN2c2ccccc21)c1ccc2c(c1)OCO2 |  | 11.2 µM (active)
COC(=O)c1c(-n2c(C)cc(C=O)c2C)sc2c1CCCC2 |  | 14.1 µM (active)
CC[C@@H](C)C(NC(=O)OC(C)(C)C)c1cn([C@@H](Cc2ccc(O)cc2)C(=O)N2CCN(C(=O)OC(C)(C)C)CC2)nn1 (stereo partly drawn) |  | 12.6 µM (active)
C=CCNC(=O)c1onc(CSc2cccc3ccccc23)c1C(=O)O | 13.7% (inactive) | 
O=C(/C(=C/c1ccc(Cl)cc1)c1nc2ccccc2[nH]1)c1ccccc1 |  | 1.41 µM (active)

Structure (SMILES) | activity change, negative = inhibition | Potency
N#CCc1ccc(C(=O)c2ccccc2F)s1 | 0.887% (inactive) | 
COc1ccccc1N1CCN(C2CCCN(Cc3ccc(Cl)cc3)C2)CC1 (stereo not drawn) |  | 6.31 µM (active)
CCC(C(=O)Nc1sc(C(N)=O)c(C)c1C(=O)OC)c1ccccc1 (stereo not drawn) |  | 12.6 µM (active)
Fc1ccccc1N1CCN(c2ncnc3nc[nH]c23)CC1 | 8.13% (inactive) | 
CCCn1c(CN2CCN(C(=O)OCC)CC2)nc2cc(NC(=O)C(C)C)ccc21 |  | 11.2 µM (active)
CCCC(=O)N1CCN(c2ccc(NC(=O)c3ccc([N+](=O)[O-])o3)cc2)CC1 |  | 7.08 µM (active)
O=C(CNC(=O)c1ccco1)OCC(=O)c1ccccc1 | 2.63% (inactive) | 
COC(=O)C1C(=O)C2=C(CC1C)NC(C)=C(C(=O)OCCOc1ccccc1)C2c1ccc(C)o1 (stereo not drawn) |  | 14.1 µM (active)
O=C(CSc1nc2c(sc3ccccc32)c(=O)n1-c1ccccc1)NCc1ccco1 |  | 11.2 µM (active)
COc1ccccc1/C=C/C(=O)/C=C/c1ccccc1O |  | 1.41 µM (active)
CCOC(=O)C1=C(C)NC(C)=C(C(=O)OCC)C1c1cc(N)ccc1OC(F)F |  | 5.62 µM (active)
O=C(CSc1nc2nn(-c3ccccc3)c(=O)c-2c2n1CCCCC2)c1ccc(O)c(O)c1 |  | 12.6 µM (active)
O=C(O)CCCN1C(=O)/C(=C\C(Cl)=C\c2ccccc2)SC1=S |  | 14.1 µM (active)
CN1C[C@@H]2C[C@H]1CN2c1cc2c(cc1F)c(=O)c(C(=O)O)cn2C1CC1 |  | 3.55 µM (active)
Cc1ccc(C)c(N2CCN(S(=O)(=O)c3ccc4c(c3)NC(=O)CS4)CC2)c1 |  | 11.2 µM (active)
COc1cc(/C=C2/CCC/C(=C\c3cc(O)c(OC)c(Cl)c3)C2=O)cc(Cl)c1O |  | 11.2 µM (active)
Cc1cc(Sc2nnc(/N=C/N(C)C)s2)c2ccccc2n1 |  | 10 µM (active)
O=C(Nc1ccccc1)c1cccc(S(=O)(=O)NCc2ccco2)c1 | -16.7% (inactive) | 
COc1ccc(/C=C/C(=O)c2ccccc2)cc1Cn1nnc2ccccc21 |  | 10 µM (active)
COc1ccc(-c2c(-c3cc(OC)cc(OC)c3)n(C)c3ccc(-c4ccc5[nH]ccc5c4)cc23)cc1 |  | 8.91 µM (active)
CCOC(=O)C(CC)(CC)C(=O)/C=C/c1ccc(Br)cc1 |  | 10 µM (active)
